# DT40 TDP1 CPT = growth inhibition of DT40 Tdp1-/-;hTDP1 cells with camptothecin (screen for TDP1 inhibitors); chicken DT40 Tdp1-/-;hTDP1 cells + 20 nM CPT, ATP luminescence, 48 h; Potency, µM (doses to about 46.2 µM), for the others: at the highest dose activity change, negative = growth inhibition, hits mostly inhibitors; actives 12% (n = 420,000); AID 686979; note: potency is the fitted concentration of half-maximal effect; nearly all actives have a fitted effect of over 55% in size
#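 Cell growth measured by CellTiter-Glo luminescence after a minimum 48 h, 37 C compound exposure with 20 nM CPT in Tdp1-knockout DT40 cells stably expressing hTDP1, seeded 400/well; qHTS titration format.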
# TDP1 cell noCPT = qHTS for Inhibitors of human tyrosyl-DNA phosphodiesterase 1 (TDP1): qHTS in cells in absence of CPT; DT40 Tdp1-/- hTDP1 cells, no CPT, ATP luminescence, 48 h; Potency, µM (highest dose often 46.2 µM), for inactives: top-dose activity change, negative = growth inhibition, usual class: inhibitors; actives 15% (n = 420,000); AID 686978, 2013; note: potency is the fitted concentration of half-maximal effect; nearly all actives have a fitted effect of over 55% in size
#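 Compound effects on proliferation are scored in DT40 Tdp1-/-;hTDP1 cells in the absence of CPT. ATP levels (CellTiter-Glo luminescence) are recorded after a ≥48 hr, 37 °C incubation.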
# HT1080NT lethal = kills 2HG-producing HT-1080-NT fibrosarcoma cells; HT-1080-NT fibrosarcoma viability, CellTiter-Glo ATP luminescence, 48 h; Potency, µM (highest dose often 46.1 µM), inactives show at the highest dose activity, negative = less viability, usual class: cytotoxic; actives 1.6% (n = 360,000); AID 686970;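 note: NT is the 2HG producing partner of a matched IDH1 knockdown line; potency is the fitted concentration of half-maximal effect; 0% = DMSO-treated cells and -100% = media-only wells without cells; nearly all actives have a fitted effect of over 55% in size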
#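 Toxicity toward the 2HG-producing NT line was scored as %Activity, normalised to DMSO and no-cell wells, from CellTiter-Glo luminescence after 48 hours' treatment.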
# HT1080 IDH1KD tx = kills HT-1080 cells with IDH1 knockdown. HT-1080 IDH1 knockdown viability, ATP luminescence, 48 h. actives 2% (n = 360,000). Potency, µM (series often up to 46.1 µM), for inactives: at the top dose activity, negative = toxicity, actives largely listed as cytotoxic;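 note: potency is the fitted concentration of half-maximal effect; 0% = DMSO wells and -100% = cell-free medium wells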
#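 IDH1KD HT-1080 cells, 750/well, RPMI + 5% FBS; compound pinned after 2 h settling; 48 h, 37 °C; CellTiter-Glo luminescence; % activity normalised to DMSO and no-cell wells; curves fitted, classed by r2 and efficacy.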
# ALOX12 inh = blocks human arachidonate 12S-lipoxygenase. purified 12hLO, xylenol orange hydroperoxide absorbance. Potency, µM (doses to about 108 µM), for the others: at the top dose activity change, negative = inhibition, actives largely listed as inhibitors. actives 1.1% (n = 580,000). AID 1671190; note: potency is the fitted concentration of half-maximal effect
#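 Hydroperoxide product was detected by ferrous iron/xylenol orange as the 573 to 405 nm absorbance ratio. Arachidonic acid at 40 uM (final) was turned over for 30 min at room temperature by 150 nM human 12hLO, pH 7.0 Hepes buffer, after 15 min compound preincubation.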
# IL1B secr inh = inflammasome signaling inhibition, IL-1 beta readout. activity change, % at 57.5 µM. actives 4.7% (n = 360,000). THP-1 LPS/ATP IL-1B secretion, AlphaLISA, 16 h; active compounds read low; in the data active = activity change below about -50%; inconclusive = mostly about -30% to -49%
#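 Secreted IL-1B measured by AlphaLISA bead assay after 16 h compound exposure of THP-1 cells; compounds (final up to 57.5 uM) added 1 h before LPS (250 ng/mL) and ATP (1.25 mM) stimulation; lower signal means less secretion.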
# The depositor's hits bear a star; ? = inconclusive; . = no result given; [ ] = remark or other dose. The full list was thinned out, with hits kept by preference. Unless noted, calls come from the whole dose curve; as a rule, active = well fitted curve in the direction sought with a large enough effect; inconclusive = small, poorly fitted or top-dose-only effect, or another doubt; inactive = no such curve, though single readings can be large; an effect the other way counts as inactive or inconclusive. Unless noted, % is set by controls: 0 for no effect and ±100 for the full control effect.
SMILES,DT40 TDP1 CPT,TDP1 cell noCPT,HT1080NT lethal,HT1080 IDH1KD tx,ALOX12 inh,IL1B secr inh
COc1ccc(C(=O)Cn2c(C)cc(=O)n3c4ccccc4nc23)cc1OC,.,.,.,.,-17%,.
COc1ccc(N(C(=O)c2ccco2)C(C(=O)NC2CCCC2)c2ccc(N(C)C)cc2)cc1 (stereo not drawn),?,16µM*,-14%,-28%,0%,-21
CN(C)CCCNC(=O)C(=O)Nc1ccc2c(c1)N(S(=O)(=O)c1cccs1)CCC2,?,?,-2%,0%,2%,-15
CC(C)CCNC(=O)c1cnc2n1CCN(Cc1cccc(OC(F)(F)F)c1)CC2,.,.,.,.,36%[176 µM],.
O=C(NCCN1CCOCC1)c1cc(Sc2ccc(F)cc2F)nc2ccccc12,?,-30%,-7%,-21%,0%,-14
COc1ccc(C2CC(c3ccccc3)=NN2C(=O)COC(=O)c2cnc(Cl)c(Cl)c2)cc1 (stereo not drawn),21µM*,?,20%,12%,-15%,0
CCn1c2ccc(F)cc2c2nnc(NN)nc21,?,16µM*,4%,9%,-3%,16
CCOC(=O)CNC(=O)CCc1nnc2ccc(N3CCC(C)CC3)nn12,23µM*,?,-2%,14%,12%,-8
CN(C)CC1CCCN1 (stereo not drawn),.,.,.,.,-1%,.
O=C(Cn1nc2n(c1=O)CCCC2)NCc1ccccc1,.,.,.,.,58%,.
O=C(O)C12CC3CC(CC(Br)(C3)C1)C2,.,.,.,.,3%,.
CC(C)c1nc(C(=O)N2CCC(CCC(=O)Nc3ccc4c(c3)OCCO4)CC2)cs1,.,.,.,.,-3%,.
O=C(NCCCN(C(=O)c1cccnc1)C1CCCCC1)c1nc2ccccc2c(=O)[nH]1,.,.,.,.,4%,.
COc1ccccc1NC(=O)Nc1ccc(-n2ccc(C(F)(F)F)n2)cc1,?,26µM*,-27%,-23%,?,-71*
Cc1ccc(NC2c3ccccc3-c3ccccc32)cc1,.,.,.,.,101%,.
CCCOc1ccc(F)cc1-c1cc(C(=O)NCc2cccc(C(F)(F)F)c2)[nH]n1,21µM*,18µM*,?,?,-15%,-25
COc1ccc2oc(CNC(=O)c3cc(CC(C)C)nn3C)nc2c1,.,.,.,.,60%,.
CC(=O)NC1=C(C#N)C(c2ccccc2)c2c(ccc3ccccc23)O1 (stereo not drawn),8.2µM*,7.3µM*,?,15µM*,-22%,60
Cc1cccc(OCCCN2C(=O)C(=O)c3cc(C)ccc32)c1,1.6µM*,0.92µM*,-20%,-1%,-26%,4
CCOc1ccc(NC(=O)c2cc(=O)c3ccc(C)c(C)c3o2)cc1,?,9.2µM*,.,.,?,.
Oc1cccc(/C=N/N2CCN(c3ccccn3)CC2)c1,-14%,-21%,0%,7%,-3%,-9
CC1=CC(C)(C)[N+](C)(C)c2ccc(C)cc21,?,18µM*,-11%,-7%,?,41
COc1cccc(NC(=O)N2CCN3C(=O)N(Cc4ccc(C)cc4)C[C@H]3C2)c1,.,.,.,.,0%[176 µM],.
CCN(CC)CCN,.,.,.,.,-2%[22.9 µM],.
CC(C)N1C[C@H](C(=O)N2CCOCC2)[C@H](C(=O)O)C1,.,.,.,.,47%,.
CCOC(=O)/C(C#N)=C(C)/C=C1\Sc2ccccc2N1CC,?,18µM*,16%,7%,-1%,-3
